Screens: PubChem, Johns Hopkins Ion Channel Center
A selection: hits, their analogues and other compounds. The true share with any hit is near 3.5%.
KCNK9 inh: blocks the human KCNK9 two-pore domain potassium channel. HEK293 KCNK9, FluxOR thallium flux fluorescence; active compounds read low. B-score at 10 µM. Q9NPC2. 310,000 tested, 1.2% active;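 active means ratio B-score over 3 SD below the library mean, with starting fluorescence within 5 SD of its mean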;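 further: negative B-score means less thallium flux so channel inhibition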
Kir21 block: inhibitors of mouse Kir2.1 inward-rectifier potassium channel; 310,000 tested, 0.85% active; P35561; HEK293-Kir2.1, FluxOR thallium flux fluorescence; active compounds read low; B-score at 10 µM;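 active means fluorescence ratio B-score at or below minus 3 SD of library scores, with starting-brightness B-score within 2 SD, cut at about -4.2 in these data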;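 further: channel flux triggered by added potassium and thallium sulfate stimulus; B-score of peak minus minimum fluorescence over baseline after thallium stimulus; more negative B-score means stronger Kir2.1 block with less thallium influx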
Target sequence (P35561 whole entry, looked up): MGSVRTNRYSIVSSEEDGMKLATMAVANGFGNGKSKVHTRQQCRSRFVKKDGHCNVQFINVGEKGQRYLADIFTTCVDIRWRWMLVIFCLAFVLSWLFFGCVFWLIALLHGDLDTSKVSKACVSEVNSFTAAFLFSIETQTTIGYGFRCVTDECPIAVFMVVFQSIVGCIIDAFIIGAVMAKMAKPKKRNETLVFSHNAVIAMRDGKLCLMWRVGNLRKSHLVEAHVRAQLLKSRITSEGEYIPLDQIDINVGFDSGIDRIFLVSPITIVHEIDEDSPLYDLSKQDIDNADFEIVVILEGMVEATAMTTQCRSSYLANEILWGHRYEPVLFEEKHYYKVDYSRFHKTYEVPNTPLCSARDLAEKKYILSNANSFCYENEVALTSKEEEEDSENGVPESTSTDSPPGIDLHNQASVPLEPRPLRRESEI
KCNK3 block: human KCNK3 channel inhibition, primary screen | O14649 | CHO-KCNK3 thallium flux, FluxOR fluorescence; active compounds read low | B-score at 10 µM | 340,000 tested, 0.84% active | AID 602410;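 active means B-score under library mean minus 4 SD, starting fluorescence ratio at most library mean plus 5 SD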;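 further: more negative B-score means stronger inhibition of thallium flux through KCNK3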
TMEM16A inh: mouse TMEM16A channel inhibition, primary screen; Q8BHY3; 310,000 tested, 1.2% active; normalized B-score (activity score, 25-100; higher = stronger inhibition) at 10 µM; HEK293 TMEM16A/YFP iodide influx fluorescence, ionomycin; AID 588511;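 active means ratio plate-corrected score three or more library SD toward inhibition, starting fluorescence score within five deviations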;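 further: score derived from kinetic fluorescence span divided by baseline fluorescence per well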
ANO1 activ: mouse TMEM16A channel activation, primary screen; HEK293 TMEM16A/YFP-H148Q/I152L, iodide quench fluorescence; active compounds read low; B-score at 10 µM; 340,000 tested, 0.3% active; AID 623877;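 active means fluorescence-ratio B-score plate-corrected deviation score at least 3 library SD below zero, with starting fluorescence score within 5 deviations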;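 further: channel opened by trigger with iodide after compound preincubation; score built on the fluorescence ratio of max minus min over baseline; more negative score means more quench and so TMEM16A activation or potentiation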
* marks the source's active call; other numbers are inactive results; i = inactive; · = no result shown.

SMILES	KCNK9 inh	Kir21 block	KCNK3 block	TMEM16A inh	ANO1 activ
O=C(CNCCC1=CCCCC1)Nc1ccc(N2CCCCCC2)cc1	i	-5.6*	i	i	i
Cc1cc(C)c2nc(Nc3nc(-c4ccccc4)cc(=O)[nH]3)nc(C)c2c1	i	0.05	i	i	i
CC(C)C(c1nnnn1Cc1ccccc1)N1CCN(Cc2ccco2)CC1 (configuration not stated)	i	-0.76	i	i	i
Cc1ccc2cccc(S(=O)(=O)Nc3ccc4c(c3)OCO4)c2n1	i	-5.3*	i	i	i
COc1ccc(-c2nc(C#N)c(NC(C)C)o2)cc1	i	0.75	i	i	i
CCOC(=O)CSC1=C(C#N)C(=O)NC(c2ccc(OC)c(OC)c2)S1 (configuration not stated)	i	1.8	i	25*	i
CCOc1ccc(/C=N/NC(=O)CSc2n[nH]c(=O)[nH]c2=O)cc1OC	i	-0.12	i	i	i
Clc1ccc(COc2cccc(CNCc3ccncc3)c2)cc1	i	-1.1	i	100*	i
COC(=O)c1ccc(CNC(=O)COC(=O)C23CC4CC(CC(C4)C2)C3)cc1	i	2.1	i	i	i
Cc1ccc(CN2CCC(C(=O)Nc3ccc(Oc4cccnc4)cc3)CC2)cc1	i	-4.8*	i	·	i
COc1ccc(S(=O)(=O)N2CCCOC2CNC(=O)C(=O)NCCCn2ccnc2)cc1 (configuration not stated)	i	1.4	i	i	-7.3*
Cc1cccc(-c2noc(CCC(=O)N3CCN(c4cc(C)ccc4C)CC3)n2)c1	·	·	-9.8*	·	·
COc1ccc(NC(=O)COc2cccc3c2OC(C)(C)C3)cc1OC	·	·	i	·	i
Cc1nnc(SCCOC(N)=O)n1C	i	0.38	i	·	i
O=S(=O)(NCC(c1ccco1)N1CCN(c2ccccc2F)CC1)c1ccccc1 (configuration not stated)	-6.9*	0.24	i	i	i
C[C@H]1CC[C@H]2C(=O)N3[C@H](c4ccccc4Br)[C@@H](C)CC[C@H]3C(=O)N2[C@@H]1c1ccccc1Br	-9.6*	-0.12	·	i	·
COc1ccc(C[C@H]2CN3C(=NC[C@H]3Cc3ccccc3)N2CCNC(=O)CCC2CCCCC2)cc1	i	-6.1*	i	i	i
CCOc1ccccc1OCCOc1ccccc1OC(C)C	i	-4.9*	i	i	i
CCOc1nc(Nc2ccc(OC)cc2OC)nc(OCC)n1	i	0.08	i	i	i
COc1ccc(C(=O)C2CCCN(C(=O)c3csc(C(C)=O)c3)C2)c(C)c1 (configuration not stated)	i	-0.57	i	i	i
CC(C(=O)Nc1ccccc1Oc1ccccc1)c1ccccc1 (configuration not stated)	i	-5*	i	i	i
N=c1c2c(-c3ccccc3)c(-c3ccccc3)n(Cc3ccco3)c2ncn1CCCO	i	-5.5*	i	i	i
COc1ccc(-n2nc([N+](=O)[O-])c(=NCCCN3CCCC3=O)n2O)cc1	i	2.4	i	i	i
CCCOC(=O)c1ccc(OC(=O)c2ccco2)cc1	i	-4.4*	i	i	i
CCS(=O)(=O)N1CCN=C1SCc1cccnc1	i	0.05	i	i	i
SMILES	KCNK9 inh	Kir21 block	KCNK3 block	TMEM16A inh	ANO1 activ
CN(C)S(=O)(=O)c1ccc2nc(NC(=O)c3cccnc3)sc2c1	i	-0.16	i	i	i
Cc1ccc(CNCCC2=CCCCC2)cc1	i	-6.9*	i	i	i
COc1cc(/C=C2/SC(=S)N(CC(=O)O)C2=O)ccc1OC(=O)c1ccco1	i	0.86	i	i	-5.3*
COCCN1C(=O)Cc2c1nc(N)c1c(N)nc(N3CCN(c4ccc(F)cc4)CC3)c(C#N)c21	i	0.4	i	i	i
COc1ccc2ccccc2c1-c1sc(Nc2ccccc2)n[n+]1-c1ccc(F)cc1	-7.4*	-5.6*	i	100*	i
COc1cccc(C(=O)N[C@@H](C)C(=O)N2CCC3(CC2)NCCc2[nH]cnc23)c1	i	0.06	i	i	i
CCc1nnc(NC(=O)CSc2nnc(-c3ccccc3O)n2CC)s1	i	0.5	i	i	i
CCC(Oc1ccccc1)C(=O)Nc1ccc(-c2nnc(-c3ccco3)o2)cc1 (configuration not stated)	-7.3*	0.03	i	i	i
O=C(CN(Cc1ccco1)C(=O)c1ccc([N+](=O)[O-])cc1)Nc1ccccc1C(F)(F)F	·	·	i	·	i
COc1ccc(Br)cc1CN(C)CC(O)COc1ccc(Br)cc1 (configuration not stated)	i	-6.5*	i	i	i
CN1/C(=C\C(=O)COC(=O)c2ccco2)C(C)(C)c2ccccc21	i	-0.01	i	i	i
CCn1cc(CCC(=O)NCc2cccc(OC)c2OC)c2ccccc21	i	-6.6	i	i	i
CCCn1c(=O)c2ccccc2n2c(SCc3nc4ccccc4s3)nnc12	i	-0.64	i	i	i
CCN1CCN(S(=O)(=O)c2ccc(Cl)c(C(=O)N(C)Cc3ccc(Cl)cc3Cl)c2)CC1	i	0.06	i	i	i
COc1cc(NCc2ccccc2O)c2ncccc2c1	i	-0.61	i	·	i
O=[N+]([O-])c1cc2c(c(CSc3nnnn3-c3ccc(O)cc3)c1)OCOC2	i	-2.5	i	i	i
CC(=O)NCc1ccc(S(=O)(=O)NC(C(=O)O)C(C)C)cc1 (configuration not stated)	i	-0.54	i	i	i
Cc1ccc(NC(=S)Nc2ccc(Cl)c(Cl)c2)c(OC(F)F)c1	i	-2.6	i	100*	i
CCOC(=O)c1c(-c2ccccc2)oc2ccc(O)c(CN3CCCC3)c12	i	-12*	i	i	i
COc1ccc(NC(=O)COC(=O)c2cc(C)oc2C)cc1OC	·	·	i	·	i
NC(=NCCc1c[nH]c2ccccc12)NC(=O)c1ccc(F)cc1	i	-7.2*	i	i	i
Cc1cc(C(=O)CSc2nnc(-c3ccccc3F)o2)c(C)n1Cc1cccs1	i	-0.86	i	i	i
Cc1ccc(S(=O)(=O)N2CCN=C2SCc2cccnc2)cc1	i	-4.8*	i	i	i
Oc1ccccc1Nc1nc(NCC2CCCO2)c2ccccc2n1 (configuration not stated)	i	-12*	i	i	i
